# Data published in the supplement of paper PMC6953052.
# Several values for one entry are separate records, joined by “and”; a condition that tells them apart may be missing. Equal values may be shown once. Where a name gives a salt, the structure may show the parent alone. Over roughly 1,700 compounds, “fraction of GFP-LC3-positive cells (≥5 vesicles/cell)” has its median near 0.43; the highest 2% begin near 0.81. This excerpt belongs to a sample that is enriched for the highest values.
# Test system: CbCln3 Δex7/8/Δex7/8 GFP-LC3 cerebellar neuronal cells
# Assay: fraction of GFP-LC3-positive cells (≥5 vesicles/cell); higher = more autophagosome accumulation
# Procedure, shortened: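 Values are the duplicate-averaged fraction of cells passing a GFP-LC3 vesicle cutoff, counted per cell in CellProfiler with out-of-focus images excluded. That cutoff is 5 or more vesicles. Wild-type or mutant CbCln3 cerebellar cells stably expressing GFP-LC3 (2 × 10^3/well, 384-well) were given ~50 nL compound in DMSO by pin transfer for 24 h at 33 °C, then fixed in 3.2% PFA and imaged at 10×, three fields per well.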
row,SMILES,fraction of GFP-LC3-positive cells
1,C=C(C)[C@H]1O[C@H]2CC[C@@]3(C)[C@@](O)(CC[C@H]4[C@@H]5OC(C)(C)[C@H]6C[C@@H]7C(=C)Cc8c(Cl)cc9[nH]c(c5c9c8[C@@]76O)[C@@]43C)[C@]23O[C@@H]3[C@H]1O,0.866
2,CC[C@H]1CN2CCc3cc(OC)c(OC)cc3[C@@H]2C[C@@H]1C[C@H]1NCCc2cc(OC)c(OC)cc21.Cl.Cl [Emetine dihydrochloride],0.546
3,Br.C[C@@H]1NCCc2cc(O)c(O)cc21 [Salsolinol hydrobromide],0.504
4,C/C=C(/C)C(=O)O[C@H]1C(C)=C2[C@H]([C@@H]1OC(=O)CCCCCCC)[C@@](C)(OC(C)=O)C[C@H](OC(=O)CCC)[C@@]1(O)[C@H]2OC(=O)[C@@]1(C)O,0.847
5,"N=C(N)NOCC[C@H](N)C(=O)O.O.O=S(=O)(O)O [Canavanine sulfate monohydrate (L,+)]",0.416
6,CCCC(C)(COC(N)=O)COC(=O)NC(C)C (configuration not stated) [Carisoprodol],0.466
7,C[N+](C)(C)CCCCCCCCCC[N+](C)(C)C.[Br-].[Br-] [Decamethonium bromide],0.418
8,C/C1=C/C(=O)O[C@@H]2C[C@@H](CC[C@H](C)/C=C\CC1)O[C@@](O)([C@@H]1CSC(=O)N1)C2 [Latrunculin B],0.84
9,C[C@@]12N[C@@H](Cc3ccccc31)c1ccccc12.O=C(O)/C=C\C(=O)O [(-)-MK 801 hydrogen maleate],0.432
10,CC(=O)c1c(O)c(C)c(O)c(Cc2c(O)c3c(c(C(=O)/C=C/c4ccccc4)c2O)OC(C)(C)C=C3)c1O,0.551
11,CC(=O)c1c(O)c(C)c(O)c(Cc2c(O)c3c(c(C(=O)/C=C/c4ccccc4)c2O)OC(C)(C)C=C3)c1O [Rottlerin],0.553
12,CC(=O)O[C@H]1CC[C@@]2(C)C(=CC[C@@H]3[C@@H]2CC[C@]2(C)C(=O)CC[C@@H]32)C1 [Dehydroisoandosterone 3-acetate],0.384
13,CN1C(CC(O)c2ccccc2)CCCC1CC(O)c1ccccc1.Cl (configuration not stated) [Lobelanidine hydrochloride],0.433
14,COc1ccc2c(c1O)-c1c(OC)c(OC)cc3c1[C@H](C2)N(C)CC3 [Isocorydine (+)],0.379
15,"COc1ccc2c(c1OC)CN1CCc3cc4c(cc3C1C2)OCO4 (configuration not stated) [(d,l)-Tetrahydroberberine]",0.303
16,COc1cc2c(cc1O)[C@@H]1Cc3ccc(OC)c(O)c3CN1CC2 [Scoulerine],0.821
17,C[C@H]1O[C@@H](OC2CC[C@]3(C=O)[C@H]4CC[C@]5(C)[C@@H](C6=CC(=O)OC6)CC[C@]5(O)[C@@H]4CC[C@]3(O)C2)C[C@H](O)[C@@H]1O (some centres not stated) [Helveticoside],0.378
18,N#CC(C#N)=Cc1ccc(O)cc1 [Tyrphostin-8],0.461
19,CCN1C[C@@]2(COC)C3[C@@H](OC)[C@H]4[C@@H]1[C@@]3(C1C[C@@]3(O)[C@H](OC(=O)c5ccccc5)C1[C@]4(OC(C)=O)[C@@H](O)[C@H]3OC)[C@@H](OC)C[C@H]2O (some centres not stated) [Aconitine],0.413
20,Cc1nccc2c1[nH]c1ccccc12.Cl [Harmane hydrochloride],0.55
21,Cc1c2ccncc2c(C)c2c1[nH]c1ccccc12 [Ellipticine],0.954
22,O=C(CCCN1CCC(n2c(=O)[nH]c3ccccc32)CC1)c1ccc(F)cc1 [Benperidol],0.358
23,COc1cc2c(c(OC)c1OC)-c1ccc(OC)c(=O)cc1[C@@H](NC(C)=O)CC2 [Colchicine],0.906
24,COC1=C[C@@H]2C3=C([C@@H]2C1=O)[C@@H](NC(C)=O)CCc1cc(OC)c(OC)c(OC)c13 [Lumicolchicine gamma],0.401

row,SMILES,fraction of GFP-LC3-positive cells
1,COc1cc2c(c(OC)c1OC)-c1ccc(O)c(=O)cc1[C@@H](N)CC2 [Trimethylcolchicinic acid],0.415
2,CC[C@@H]1/C=C/C=C/C[C@H](C)[C@@H](O)[C@](C)(O)C(=O)[C@H](C)[C@@H](O)[C@H](C)C(=O)[C@H](C)[C@@H](O)[C@H](C)/C=C/C(=O)O[C@H]2[C@@H](C)[C@@H](CC1)O[C@@]1(CC[C@@H](C)[C@@H](C[C@H](C)O)O1)[C@@H]2C [oligomycin A],0.578
3,CC1=C2C[C@H]3[C@@H](CC=C4C[C@@H](O)CC[C@@]43C)[C@@H]2CC[C@]12O[C@@H]1C[C@H](C)CN[C@H]1[C@H]2C [cyclopamine],0.448
4,CCCCC/C=C\C/C=C\C/C=C\C/C=C\CCCC(=O)NCc1ccc(O)c(OC)c1 [Arvanil],0.848
5,CCCCC/C=C\C/C=C\C/C=C\C/C=C\CCCC(=O)NCC(=O)O [N-Arachidonoylglycine],0.376
6,CCCCC/C=C\C/C=C\C/C=C\C/C=C\CCCC(=O)NCCc1ccc(O)c(O)c1 [Arachidonoyl dopamine],0.658
7,CCCCC/C=C\C/C=C\C/C=C\C/C=C\CCCC(=O)NCC(=O)O,0.263
8,CC(C)NCC(O)c1ccc(N)c(C#N)c1 (configuration not stated),0.462
9,COc1ccc2c(c1OC)C(=O)O[C@@H]2[C@H]1c2cc3c(cc2CCN1C)OCO3.Cl [Hydrastine hydrochloride],0.423
10,COc1cc([C@@H]2c3cc4c(cc3[C@H](O)[C@H]3COC(=O)[C@H]23)OCO4)cc(OC)c1OC [Podophyllotoxin],0.884
11,Cl.Cl.Fc1ccc(C(OCCN2CCN(CCCc3ccccc3)CC2)c2ccc(F)cc2)cc1,0.168
12,CO/C1=C\C(C)=C\[C@@H](C)[C@@H](O)[C@@H](C)C/C(C)=C/C=C/[C@H](OC)[C@@H]([C@@H](C)[C@@H](O)[C@H](C)[C@@]2(O)C[C@@H](O)[C@H](C)[C@@H](C(C)C)O2)OC1=O [bafilomycin A1],0.924
13,O[C@H]1[C@H]2[C@H](O)CCCN2C[C@H]1O [swainsonine],0.371
14,CN1CCC2=C[C@H](O)[C@H]3OC(=O)c4cc5c(cc4[C@H]3[C@@H]21)OCO5 [Hippeastrine hydrobromide],0.407
15,CN1Cc2c(ccc3c2OCO3)[C@@H]2[C@H]1c1cc3c(cc1C[C@@H]2O)OCO3.O [Chelidonine (+)],0.93
16,CN1CCc2cc3c(cc2[C@H]1[C@@H]1OC(=O)c2c1ccc1c2OCO1)OCO3 [Bicuculline (+)],0.326
17,C[C@@H]1CC([C@H](O)CC2CC(=O)NC(=O)C2)C(=O)[C@@H](C)C1 (some centres not stated) [cycloheximide],0.481
18,C[C@@]1(CO)[C@H](O)CC[C@@]2(C)[C@H]1CC[C@H]1C[C@@H]3C[C@@]12CC[C@]3(O)CO [aphidicolin],0.623
19,CC(=O)OCC(=O)[C@H]1CC[C@H]2[C@@H]3CC[C@H]4C[C@H](O)CC[C@]4(C)[C@H]3C(=O)C[C@]12C [Alfadolone acetate],0.441
20,CCCCc1ccc(C(=O)O)nc1 [Fusaric acid],0.408
21,O=C1C=CC(=O)c2c(O)cccc21 [juglone],0.367
22,N#CC(C#N)=NNc1ccc(OC(F)(F)F)cc1,0.936
23,COc1cc2c(cc1OC)C(C)NCC2.Cl (configuration not stated),0.422
24,Cc1nccc2c1[nH]c1cc(O)ccc12.Cl.O [Harmol hydrochloride monohydrate],0.441

row,SMILES,fraction of GFP-LC3-positive cells
1,OC(c1ccccc1)(c1ccccc1)C1CCNCC1 [Azacyclonol],0.306
2,C/C(O)=C(\C#N)C(=O)Nc1cc(Br)ccc1Br,0.547 and 0.552
3,O=C(CCCN1CCC2(CC1)C(=O)NCN2c1ccccc1)c1ccc(F)cc1 [Spiperone],0.376
4,C=C1[C@@H]2CC[C@H]3[C@]4(C)C[C@H](O[C@H]5O[C@H](CO)[C@@H](OS(=O)(=O)[O-])[C@H](OS(=O)(=O)[O-])[C@H]5OC(=O)CC(C)C)C[C@@H](C(=O)O)[C@H]4CC[C@]3(C2)[C@H]1O.[K+].[K+] [Atractyloside potassium salt],0.314
5,O.O.O.O=C1OC2(c3cc(Br)c([O-])cc3Oc3c2cc(Br)c([O-])[c]3[Hg][OH])c2ccccc21.[Na+].[Na+] (configuration not stated) [Merbromin],0.954
6,C[C@@H]1CC[C@@]2(NC1)O[C@H]1C[C@H]3[C@@H]4CC=C5C[C@@H](O)CC[C@]5(C)[C@H]4CC[C@]3(C)[C@H]1[C@@H]2C [Solasodine],0.378
7,CN1C[C@H](CNC(=O)OCc2ccccc2)C[C@@H]2c3cccc4c3c(cn4C)C[C@H]21 [Metergoline],0.238
8,c1ccc(C2CC2)c(OCC2=NCCN2)c1,0.404
9,CCNC(=O)[C@H]1O[C@@H](n2cnc3c(N)ncnc32)C(O)[C@H]1O (some centres not stated) [5'-N-Ethylcarboxamidoadenosine (NECA)],0.445
10,COc1cc2c(cc1O)C[C@H]1c3c(cc(O)c(OC)c3-2)CCN1C [Boldine],0.447
11,Cc1c(C(=O)c2cccc3ccccc23)c2cccc3c2n1[C@H](CN1CCOCC1)CO3,0.451 and 0.539
12,CC1=NCCc2c1[nH]c1cc(O)ccc21.Cl.O.O [Harmalol hydrochloride dihydrate],0.479
13,C[C@H](N)C(=O)N[C@@H](C)C(=O)N[C@@H](Cc1ccccc1)C(=O)CCl,0.742 and 0.818
14,CC(=O)C(C)O.CC(Cc1ccccc1)NCCC(c1ccccc1)c1ccccc1 (configuration not stated) [Prenylamine lactate],0.266
15,CC(C)c1c(CN(C)C(C)Cc2ccccc2)n(C)n(-c2ccccc2)c1=O (configuration not stated) [Famprofazone],0.405
16,CC(C)(C)c1cc(C=C(C#N)C#N)cc(C(C)(C)C)c1O,0.718
17,CC(C)(C)c1cc(C=C(C#N)C#N)cc(C(C)(C)C)c1O [tyrphostin 9],0.882
18,N#CC(C#N)=Cc1ccc(O)c(O)c1,0.348
19,N#CC(C#N)=Cc1cc(O)c(O)c(O)c1,0.46
20,"COc1ccc(CC2c3cc(OC)c(OC)cc3CCN2C)cc1OC (racemic) [Laudanosine (R,S)]",0.508
21,c1cncc([C@H]2CCCCN2)c1 [Anabasine],0.34
22,C[N+]1(C)C2CC[C@H]1C[C@@H](OC(=O)C(CO)c1ccccc1)C2.O=[N+]([O-])[O-] (some centres not stated) [Methylatropine nitrate],0.451
23,COc1ccc(CCN2CCC(Nc3nc4ccccc4n3Cc3ccc(F)cc3)CC2)cc1 [Astemizole],0.587
24,CC[N+]1(C)CCCC(OC(=O)C(O)(c2ccccc2)c2ccccc2)C1.[Br-] (configuration not stated) [Pipenzolate bromide],0.4
